For 12 sequences, binding signal results are on record in publication PMC8384837, “Expanding the binding specificity for RNA recognition by a PUF domain”.

Common to all, as to assay: yeast three-hybrid, YBZ-1, SC-Leu-His + 0.5 mM 3-AT, 4 days
Common to all, as to conditions: tags: N-Gal4 AD-HA kept; label: inside an RPR1-promoter hybrid RNA with tandem MS2 sites; ssRNA

The target in experiment [1] is PUM1 PUF domain R4-NNG (Homo sapiens, UniProt Q14671 828-1176, H972N;Q975G). The essentials:
(§1)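 A centromeric plasmid in strain YBZ-1 co-expressed Pumilio-1 PUF domain libraries, randomized at the three base-contacting residues of each repeat, with matching RNA elements; the strain carries a LexA–MS2 coat fusion and a HIS3 reporter. After four days on SC-Leu (input) or SC-Leu-His + 0.5 mM 3-AT (selection), the repeat regions were PCR-amplified and Illumina-sequenced. The interaction score is the log change in variant frequency from input to selection, using log2 and a pseudocount of 1 where absent.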

Experiment [2] addresses PUM1 PUF domain R4-EWG (Homo sapiens, UniProt Q14671 828-1176, N971E;H972W;Q975G). The essentials: as §1
In experiment [3] the target is PUM1 PUF domain R5-QRL (Homo sapiens, UniProt Q14671 828-1176, C1007Q;Q1011L). In short, it runs like this:
as §1

Experiment [4] has as its target PUM1 PUF domain R3-LHH (Homo sapiens, UniProt Q14671 828-1176, C935L;R936H;Q939H). The essentials:
as §1

Experiment [5] deals with PUM1 PUF domain R3-QRA (Homo sapiens, UniProt Q14671 828-1176, C935Q;Q939A). The essentials: as §1
Chain of PUM1 PUF domain R3-QRA (Q14671 828-1176 C935Q/Q939A): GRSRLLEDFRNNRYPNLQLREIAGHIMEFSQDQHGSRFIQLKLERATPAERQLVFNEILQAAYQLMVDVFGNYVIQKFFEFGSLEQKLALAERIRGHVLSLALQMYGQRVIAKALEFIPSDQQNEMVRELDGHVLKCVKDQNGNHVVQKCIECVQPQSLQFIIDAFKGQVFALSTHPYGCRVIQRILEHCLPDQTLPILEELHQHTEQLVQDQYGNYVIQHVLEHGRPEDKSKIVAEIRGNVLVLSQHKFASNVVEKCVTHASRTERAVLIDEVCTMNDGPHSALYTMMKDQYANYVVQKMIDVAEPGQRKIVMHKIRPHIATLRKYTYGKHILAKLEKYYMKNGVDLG
Experiment [6] concerns the target PUM1 PUF domain R3-QRV (Homo sapiens, UniProt Q14671 828-1176, C935Q;Q939V). In short, it runs like this:
as §1

In experiment [7] the target is PUM1 PUF domain R3-VCE (Homo sapiens, UniProt Q14671 828-1176, C935V;R936C;Q939E). The essentials:
as §1

In experiment [8] the target is PUM1 PUF domain R7-QPR (Homo sapiens, UniProt Q14671 828-1176, S1079Q;N1080P;E1083R). The essentials:
as §1

The target in experiment [9] is PUM1 PUF domain R8-RWQ (Homo sapiens, UniProt Q14671 828-1176, N1122R;Y1123W). In short, it runs like this:
as §1

Experiment [10] addresses PUM1 PUF domain R8-IYV (Homo sapiens, UniProt Q14671 828-1176, N1122I;Q1126V). In short, it runs like this: as §1
The target of experiment [11] is PUM1 PUF domain R8-MYR (Homo sapiens, UniProt Q14671 828-1176, N1122M;Q1126R). In short, it runs like this:
as §1

In experiment [12] the target is PUM1 PUF domain R1-HLR (Homo sapiens, UniProt Q14671 828-1176, S863H;R864L;Q867R). The essentials: as §1
Experiment [13] has as its target PUM1 PUF domain R4-DYI (Homo sapiens, UniProt Q14671 828-1176, N971D;H972Y;Q975I). In short, it runs like this: as §1
Experiment [14] deals with PUM1 PUF domain R4-YHA (Homo sapiens, UniProt Q14671 828-1176, N971Y;Q975A). The essentials:
as §1

In experiment [15] the target is PUM1 PUF domain R4-PFT (Homo sapiens, UniProt Q14671 828-1176, N971P;H972F;Q975T). The essentials: as §1
Chain of PUM1 PUF domain R4-PFT (Q14671 828-1176 N971P/H972F/Q975T): as the sequence (Q14671 828-1176 C935Q/Q939A) above, with Q108C, A112Q, N144P, H145F, Q148T counted along it
Experiment [16] has as its target PUM1 PUF domain R5-LYA (Homo sapiens, UniProt Q14671 828-1176, C1007L;R1008Y;Q1011A). The essentials:
as §1

Experiment [17] addresses PUM1 PUF domain R5-SRL (Homo sapiens, UniProt Q14671 828-1176, C1007S;Q1011L). In short, it runs like this: as §1
Experiment [18] deals with T1, PUM1 PUF domain R6-LWR (Homo sapiens, UniProt Q14671 828-1176, N1043L;Y1044W;Q1047R).
T1 sequence: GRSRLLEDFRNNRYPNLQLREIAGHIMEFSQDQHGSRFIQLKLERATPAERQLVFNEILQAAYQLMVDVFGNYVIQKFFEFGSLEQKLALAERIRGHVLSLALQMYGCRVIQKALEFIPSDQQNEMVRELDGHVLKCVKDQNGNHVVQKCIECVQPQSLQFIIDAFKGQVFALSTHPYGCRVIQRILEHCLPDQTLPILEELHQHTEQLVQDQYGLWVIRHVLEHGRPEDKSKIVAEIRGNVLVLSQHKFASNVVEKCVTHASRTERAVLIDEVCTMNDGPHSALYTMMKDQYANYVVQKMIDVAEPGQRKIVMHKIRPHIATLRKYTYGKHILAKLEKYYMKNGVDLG
In short, it runs like this:
as §1

Experiment [19] concerns the target PUM1 PUF domain R8-SWK (Homo sapiens, UniProt Q14671 828-1176, N1122S;Y1123W;Q1126K). The essentials: as §1
The target in experiment [20] is PUM1 PUF domain R3-GWF (Homo sapiens, UniProt Q14671 828-1176, C935G;R936W;Q939F). The essentials: as §1

Chain of PUM1 PUF domain R7-QPR (Q14671 828-1176 S1079Q/N1080P/E1083R): as the sequence (Q14671 828-1176 C935Q/Q939A) above, with Q108C, A112Q, S252Q, N253P, E256R counted along it
Chain of PUM1 PUF domain R3-QRV (Q14671 828-1176 C935Q/Q939V): as the sequence (Q14671 828-1176 C935Q/Q939A) above, with A112V counted along it
Chain of PUM1 PUF domain R5-QRL (Q14671 828-1176 C1007Q/Q1011L): as the sequence (Q14671 828-1176 C935Q/Q939A) above, with Q108C, A112Q, C180Q, Q184L counted along it
Chain of PUM1 PUF domain R4-NNG (Q14671 828-1176 H972N/Q975G): as the sequence (Q14671 828-1176 C935Q/Q939A) above, with Q108C, A112Q, H145N, Q148G counted along it
Chain of PUM1 PUF domain R5-LYA (Q14671 828-1176 C1007L/R1008Y/Q1011A): as the sequence (Q14671 828-1176 C935Q/Q939A) above, with Q108C, A112Q, C180L, R181Y, Q184A counted along it
Chain of PUM1 PUF domain R4-YHA (Q14671 828-1176 N971Y/Q975A): as the sequence (Q14671 828-1176 C935Q/Q939A) above, with Q108C, A112Q, N144Y, Q148A counted along it
Chain of PUM1 PUF domain R4-DYI (Q14671 828-1176 N971D/H972Y/Q975I): as the sequence (Q14671 828-1176 C935Q/Q939A) above, with Q108C, A112Q, N144D, H145Y, Q148I counted along it
Chain of PUM1 PUF domain R3-LHH (Q14671 828-1176 C935L/R936H/Q939H): as the sequence (Q14671 828-1176 C935Q/Q939A) above, with Q108L, R109H, A112H counted along it

Take “GGCUAGAACUAGUGGAUCCCCCGGCGCCCGGCGGCUCGAGCCCGGGUAAGUGUACAUAGUCUGCAUGCCGCCGGGCGCCAUGCCUGCAGGUCGACUCUAGAAAACAUG”: the binding signal in experiment [1] is 1.82 log2 enrichment (interaction score); in experiment [2], 1.12 log2 enrichment (interaction score).

With “GGCUAGAACUAGUGGAUCCCCCGGCGCCCGGCGGCUCGAGCCCGGGUAAGUGUGAAUAGUCUGCAUGCCGCCGGGCGCCAUGCCUGCAGGUCGACUCUAGAAAACAUG”, in [3], the binding signal was 3.22 log2 enrichment (interaction score).

On to “GGCUAGAACUAGUGGAUCCCCCGGCGCCCGGCGGCUCGAGCCCGGGUAAGUGUAAGUAGUCUGCAUGCCGCCGGGCGCCAUGCCUGCAGGUCGACUCUAGAAAACAUG”, for which the binding signal in [4] is 5.47 log2 enrichment (interaction score); in experiment [5], 3.67 log2 enrichment (interaction score); in experiment [6], 3.59 log2 enrichment (interaction score); in experiment [7], 3.08 log2 enrichment (interaction score).

For the sequence “GGCUAGAACUAGUGGAUCCCCCGGCGCCCGGCGGCUCGAGCCCGGGUAAGUUUAAAUAGUCUGCAUGCCGCCGGGCGCCAUGCCUGCAGGUCGACUCUAGAAAACAUG”, in experiment [8], the binding signal was 5.06 log2 enrichment (interaction score).

Take “GGCUAGAACUAGUGGAUCCCCCGGCGCCCGGCGGCUCGAGCCCGGGUAAGUGUAAUUAGUCUGCAUGCCGCCGGGCGCCAUGCCUGCAGGUCGACUCUAGAAAACAUG”: the binding signal in experiment [5] is 2.85 log2 enrichment (interaction score); in experiment [6], 2.73 log2 enrichment (interaction score).

Regarding “GGCUAGAACUAGUGGAUCCCCCGGCGCCCGGCGGCUCGAGCCCGGGUAAGCGUAAAUAGUCUGCAUGCCGCCGGGCGCCAUGCCUGCAGGUCGACUCUAGAAAACAUG”, the binding signal in experiment [9] was 5.71 log2 enrichment (interaction score); in [10] it was 2.44 log2 enrichment (interaction score); in experiment [11] it was 4.58 log2 enrichment (interaction score).

With “GGCUAGAACUAGUGGAUCCCCCGGCGCCCGGCGGCUCGAGCCCGGGUAAGUGUAAAUCGUCUGCAUGCCGCCGGGCGCCAUGCCUGCAGGUCGACUCUAGAAAACAUG”, the binding signal in [12] is 3.24 log2 enrichment (interaction score).

In the case of “GGCUAGAACUAGUGGAUCCCCCGGCGCCCGGCGGCUCGAGCCCGGGUAAGUGUAAAUUGUCUGCAUGCCGCCGGGCGCCAUGCCUGCAGGUCGACUCUAGAAAACAUG”, the binding signal in [12] is 2.68 log2 enrichment (interaction score).

For the sequence “GGCUAGAACUAGUGGAUCCCCCGGCGCCCGGCGGCUCGAGCCCGGGUAAGUCUAAAUAGUCUGCAUGCCGCCGGGCGCCAUGCCUGCAGGUCGACUCUAGAAAACAUG”, in experiment [8], the binding signal is 1.84 log2 enrichment (interaction score).

For “GGCUAGAACUAGUGGAUCCCCCGGCGCCCGGCGGCUCGAGCCCGGGUAAGUGUAUAUAGUCUGCAUGCCGCCGGGCGCCAUGCCUGCAGGUCGACUCUAGAAAACAUG”, the binding signal in experiment [13] was 6.31 log2 enrichment (interaction score); in [1], 4.95 log2 enrichment (interaction score); in experiment [14], 3.12 log2 enrichment (interaction score).

In the case of “GGCUAGAACUAGUGGAUCCCCCGGCGCCCGGCGGCUCGAGCCCGGGUAAGUGUAAAUAGUCUGCAUGCCGCCGGGCGCCAUGCCUGCAGGUCGACUCUAGAAAACAUG”, the binding signal in experiment [15] is 5.31 log2 enrichment (interaction score); in experiment [16], 3.54 log2 enrichment (interaction score); in [3], 3.37 log2 enrichment (interaction score); in experiment [9], 6.33 log2 enrichment (interaction score); in experiment [17], 3.16 log2 enrichment (interaction score); in experiment [7], 2.11 log2 enrichment (interaction score). Besides, the binding signal was 3.6 log2 enrichment (interaction score) in [2]; 5.05 log2 enrichment (interaction score) in experiment [18]; 5.34 log2 enrichment (interaction score) in experiment [19]; 2.36 log2 enrichment (interaction score) in experiment [10]; 4.65 log2 enrichment (interaction score) in experiment [11]; 5.35 log2 enrichment (interaction score) in experiment [20].

For the sequence “GGCUAGAACUAGUGGAUCCCCCGGCGCCCGGCGGCUCGAGCCCGGGUAAGUGUUAAUAGUCUGCAUGCCGCCGGGCGCCAUGCCUGCAGGUCGACUCUAGAAAACAUG”, the binding signal in experiment [16] is 3.15 log2 enrichment (interaction score); in experiment [17] it was 2.41 log2 enrichment (interaction score).
